PubChem BioAssay AID1159580 (chemical genetic matrix, 2015)
Where “and” joins values, the source holds several entries; their conditions need not be identical. Equal entries are not always repeated. About 2,000 (36%) of roughly 5,500 compounds were called active. Another 18% or so got no clear call; they are omitted. Rule as the data show it: active = normalized growth mostly below about 0.91 (no sharp cut-off); inconclusive = no clear call, values can overlap the other calls; inactive = mostly above about 0.92. The list shows a part of the results.

Test: chemical genetic growth profiling, strain panel (AID 1159580);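 also: tested at 20 µM; growth read once vehicle control cultures reached saturation at 30 °C; 1 = growth at the plate median or of vehicle wells; lower values mean less growth of the strain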
Conditions: growth OD

Measured: normalized growth

CN(C)C(=O)Oc1ccc[n+](C)c1
inactive: S. cerevisiae deletion strains, locus YJR075W, strain HOC1, hits give low values 1 | S. cerevisiae deletion strains, locus YKL009W, strain mrt4, hits give low values 1.01 | S. cerevisiae deletion strains, locus YKL068W, hits give low values 1.02 | S. cerevisiae deletion strains, locus YKL085W, strain MDH1 (second series), hits give low values 1.01 | S. cerevisiae deletion strains, locus YKL085W, strain MDH1, hits give low values 1.01 | S. cerevisiae deletion strains, locus YKL160W, strain elf1, hits give low values 1 | S. cerevisiae deletion strains, locus YKL190W, strain CNB1, hits give low values 1.02 | S. cerevisiae deletion strains, locus YKR001C, strain vps1, hits give low values 1.01 | S. cerevisiae deletion strains, locus YKR026C, strain gcn3, hits give low values 1.01 | S. cerevisiae deletion strains, locus YKR091W, strain srl3, hits give low values 0.997 | S. cerevisiae deletion strains, locus YLL001W, strain dnm1, hits give low values 0.996 | S. cerevisiae deletion strains, locus YLL026W, hits give low values 0.999 | S. cerevisiae deletion strains, locus YLL041C, strain sdh2, hits give low values 1 | S. cerevisiae deletion strains, locus YLR027C, strain aat2, hits give low values 0.999 | S. cerevisiae deletion strains, locus YLR039C, strain RIC1, hits give low values 1.05 | S. cerevisiae deletion strains, locus YLR058C, strain SHM2, hits give low values 1.03 | S. cerevisiae deletion strains, locus YLR102C, strain apc9, hits give low values 1.01 | S. cerevisiae deletion strains, locus YLR113W, strain HOG1, hits give low values 1.05 | S. cerevisiae deletion strains, locus YLR221C, strain rsa3, hits give low values 0.997 | S. cerevisiae deletion strains, locus YLR258W, strain gsy2, hits give low values 1 | S. cerevisiae deletion strains, locus YLR262C, strain YPT6 (second series), hits give low values 1.01 | S. cerevisiae deletion strains, locus YLR262C, strain YPT6, hits give low values 1.06 | S. cerevisiae deletion strains, locus YLR268W, strain sec22, hits give low values 1.01 | S. cerevisiae deletion strains, locus YLR320W, strain mms22, hits give low values 1.01 | S. cerevisiae deletion strains, locus YLR330W, strain CHS5, hits give low values 1.01 | S. cerevisiae deletion strains, locus YLR342W, strain FKS1 (second series), hits give low values 1.06 | S. cerevisiae deletion strains, locus YLR342W, strain FKS1, hits give low values 1.01 | S. cerevisiae deletion strains, locus YLR357W, strain rsc2, hits give low values 1 | S. cerevisiae deletion strains, locus YLR370C, strain arc18, hits give low values 1.01 | S. cerevisiae deletion strains, locus YLR371W, strain rom2, hits give low values 1.01 | S. cerevisiae deletion strains, locus YLR384C, strain iki3, hits give low values 1.01 | S. cerevisiae deletion strains, locus YLR418C, strain cdc73, hits give low values 1.03 | S. cerevisiae deletion strains, locus YML016C, strain PPZ1, hits give low values 1.01 | S. cerevisiae deletion strains, locus YML032C, strain rad52, hits give low values 1.01 | S. cerevisiae deletion strains, locus YML120C, strain ndi1, hits give low values 1 | S. cerevisiae deletion strains, locus YML124C, strain tub3, hits give low values 1.04 | S. cerevisiae deletion strains, locus YMR058W, strain fet3, hits give low values 0.994 | S. cerevisiae deletion strains, locus YMR078C, strain ctf18, hits give low values 1.01 | S. cerevisiae deletion strains, locus YMR125W, strain sto1, hits give low values 1 | S. cerevisiae deletion strains, locus YMR129W, hits give low values 1 | S. cerevisiae deletion strains, locus YMR205C, strain PFK2, hits give low values 1.02 | S. cerevisiae deletion strains, locus YMR223W, strain ubp8, hits give low values 1.05 | S. cerevisiae deletion strains, locus YMR231W, strain pep5, hits give low values 1 | S. cerevisiae deletion strains, locus YMR263W, strain SAP30, hits give low values 1.01 | S. cerevisiae deletion strains, locus YMR307W, strain GAS1, hits give low values 1.04 | S. cerevisiae deletion strains, locus YNL067W, strain RPL9B, hits give low values 1.01 | S. cerevisiae deletion strains, locus YNL071W, strain lat1, hits give low values 1 | S. cerevisiae deletion strains, locus YNL153C, strain GIM3, hits give low values 0.986 | S. cerevisiae deletion strains, locus YNL175C, strain NOP13, hits give low values 0.972 | S. cerevisiae deletion strains, locus YNL183C, strain NPR1, hits give low values 0.981 | S. cerevisiae deletion strains, locus YNL197C, strain WHI3, hits give low values 0.961 | S. cerevisiae deletion strains, locus YNL209W, strain ssb2, hits give low values 1 | S. cerevisiae deletion strains, locus YNL224C, strain SQS1, hits give low values 0.982 | S. cerevisiae deletion strains, locus YNL233W, strain BNI4, hits give low values 1 | S. cerevisiae deletion strains, locus YNL248C, strain rpa49, hits give low values 0.996 | S. cerevisiae deletion strains, locus YNL250W, strain rad50, hits give low values 1.02 | S. cerevisiae deletion strains, locus YNL271C, strain bni1, hits give low values 1.02 | S. cerevisiae deletion strains, locus YNL298W, strain CLA4, hits give low values 1.02 | S. cerevisiae deletion strains, locus YNL307C, strain MCK1, hits give low values 1.02 | S. cerevisiae deletion strains, locus YNL322C, strain KRE1 (second series), hits give low values 1 | S. cerevisiae deletion strains, locus YNR049C, strain mso1, hits give low values 1 | S. cerevisiae deletion strains, locus YNR052C, strain pop2, hits give low values 1.02 | S. cerevisiae deletion strains, locus YOL006C, strain TOP1, hits give low values 0.966 | S. cerevisiae deletion strains, locus YOL012C, strain htz1 0.894 | S. cerevisiae deletion strains, locus YOL147C, strain pex11, hits give low values 1.02 | S. cerevisiae deletion strains, locus YOR001W, strain rrp6, hits give low values 0.985 | S. cerevisiae deletion strains, locus YOR061W, strain CKA2, hits give low values 1.02 | S. cerevisiae deletion strains, locus YOR069W, strain VPS5, hits give low values 1.02 | S. cerevisiae deletion strains, locus YOR070C, strain gyp1, hits give low values 1 | S. cerevisiae deletion strains, locus YOR080W, strain dia2, hits give low values 1.03 | S. cerevisiae deletion strains, locus YOR083W, strain WHI5 (second series), hits give low values 0.968 | S. cerevisiae deletion strains, locus YOR083W, strain WHI5, hits give low values 0.999 | S. cerevisiae deletion strains, locus YOR106W, strain vam3, hits give low values 1 | S. cerevisiae deletion strains, locus YOR136W, strain idh2, hits give low values 1.02 | S. cerevisiae deletion strains, locus YOR144C, strain elg1, hits give low values 1.01 | S. cerevisiae deletion strains, locus YOR184W, strain ser1, hits give low values 1.01 | S. cerevisiae deletion strains, locus YOR231W, strain MKK1, hits give low values 1.03 | S. cerevisiae deletion strains, locus YOR265W, strain rbl2, hits give low values 1.01 | S. cerevisiae deletion strains, locus YOR270C, strain vph1, hits give low values 0.993 | S. cerevisiae deletion strains, locus YOR290C, strain snf2, hits give low values 1 | S. cerevisiae deletion strains, locus YOR316C, strain cot1, hits give low values 1.02 | S. cerevisiae deletion strains, locus YPL051W, strain arl3, hits give low values 1 | S. cerevisiae deletion strains, locus YPL055C, strain LGE1, hits give low values 1 and 1.04 | S. cerevisiae deletion strains, locus YPL078C, strain atp4, hits give low values 0.999 | S. cerevisiae deletion strains, locus YPL106C, strain sse1, hits give low values 1.01 | S. cerevisiae deletion strains, locus YPL240C, strain hsp82, hits give low values 1 | S. cerevisiae deletion strains, locus YPL241C, strain CIN2, hits give low values 0.991 | S. cerevisiae deletion strains, locus YPL256C, strain CLN2, hits give low values 1 | S. cerevisiae deletion strains, locus YPR119W, strain clb2, hits give low values 1.01 | S. cerevisiae deletion strains, locus YPR141C, strain kar3, hits give low values 1.02 | S. cerevisiae deletion strains, locus YPR163C, strain tif3, hits give low values 1.02 | S. cerevisiae deletion strains, locus YPR167C, strain met16, hits give low values 1.01 | S. cerevisiae deletion strains, strain wtn01, hits give low values 1.01 | S. cerevisiae strains, strain wild type, hits give low values 1.02
